Assay results as given in PubChem BioAssay (Tox21).
Unmarked numbers belong to inactive results. Records with an inconclusive call do not appear. Entries that show only a call come without a potency. The source made the active and inactive calls. Unless noted, the call rests on the fitted dose curve; in most records, active means well fitted curve in the direction sought with a large enough effect in the repeat runs; inconclusive means weak or mixed curves; inactive means no such curve, though single readings can be large; an effect the other way counts as inactive or inconclusive. Non-standard residues stand in square brackets, D forms with d. Residues, ends and D or L forms follow the SMILES beside them. *: point of attachment. Sta = CC(C)C[C@H](N)[C@@H](O)CC(=O)O; Isovaleryl = CC(C)CC(=O)*

Key:
[1] = qHTS assay to identify small molecule agonists of the TGF-beta/Smad signaling pathway - cell viability counter screen (AID 1346829); further: top concentration of the series differs between compounds; nearly all actives have a fitted effect of over 45% in size
Outline: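 Same-well cytotoxicity: CellTiter-Glo added after the 2 hr room-temperature beta-lactamase substrate step, luminescence measured 30 min later; cells had 5 hr of compound at 37 C.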

[2] = Human pregnane X receptor (PXR) small molecule agonists, qHTS cell viability counter screen (AID 1346977); further: nearly all actives have a fitted effect of over 50% in size
Outline: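 Tox21 qHTS format; PXR-Luc HepG2, 2,000/well, charcoal-stripped FBS 5%. Cpd exposure 24hr. Read: CellTiter-Fluor fluorescence, multiplexed with luciferase.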

[3] = Caspase-3/7 induction in HepG2 cells by small molecules, qHTS assay (AID 1346978); further: nearly all actives have a fitted effect of over 15% in size
Outline: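 Wild-type HepG2 cells, 2,000/well, settled 5 hr at 37 C and 5% CO2, then compound-treated for 17 hr; caspase-3/7 activity read by luminescent Caspase-Glo 3/7 after 30 min at room temperature.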

[4] = Caspase-3/7 induction in CHO-K1 cells by small molecules, qHTS cell viability counter screen (AID 1346979); further: nearly all actives have a fitted effect of over 35% in size
Outline: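 CellTiter-Fluor viability check, qHTS format: wild-type CHO-K1, 16hr compound treatment, 1hr reagent incubation, fluorescence read.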

[5] = Caspase-3/7 induction in CHO-K1 cells by small molecules, qHTS assay (AID 1346980); further: nearly all actives have a fitted effect of over 15% in size
Outline: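 Wild-type CHO-K1 cells exposed to compounds for 17hr at 37 C, 5% CO2. Caspase-3/7 activity then measured by Caspase-Glo 3/7 luminescence after 30min at room temperature.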

[6] = Caspase-3/7 induction in HepG2 cells by small molecules, qHTS cell viability counter screen (AID 1346981); further: series mostly up to about 92 µM; nearly all actives have a fitted effect of over 30% in size
Outline: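 Multiplexed with the caspase-3/7 assay: HepG2 cells, 16 hr compound treatment, CellTiter-Fluor viability detection by fluorescence.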

[7] = molecular target: Nuclear receptor subfamily 1 group I member 2 (Homo sapiens) (UniProt O75469); assay: Human pregnane X receptor (PXR) small molecule agonists, qHTS assay (AID 1346982); further: nearly all actives have a fitted effect of over 35% in size
Chain of Nuclear receptor subfamily 1 group I member 2 (Homo sapiens) (O75469 whole entry, looked up): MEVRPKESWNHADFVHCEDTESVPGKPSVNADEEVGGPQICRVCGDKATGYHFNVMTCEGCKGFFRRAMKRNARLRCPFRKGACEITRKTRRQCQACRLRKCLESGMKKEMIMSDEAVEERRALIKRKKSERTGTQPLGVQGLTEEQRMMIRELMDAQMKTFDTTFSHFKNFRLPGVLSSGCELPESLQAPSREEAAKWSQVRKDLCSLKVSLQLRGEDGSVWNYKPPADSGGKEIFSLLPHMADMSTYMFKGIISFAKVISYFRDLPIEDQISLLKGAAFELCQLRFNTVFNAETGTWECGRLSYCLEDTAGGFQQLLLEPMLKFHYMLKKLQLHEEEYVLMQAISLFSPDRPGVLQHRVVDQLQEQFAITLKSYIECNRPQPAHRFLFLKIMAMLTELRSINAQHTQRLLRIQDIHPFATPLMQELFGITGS
Outline: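 We seeded PXR-Luc HepG2 cells in assay medium containing 5% charcoal-stripped FBS, added compounds 5 hr later, incubated 24 hr, and read luminescence with ONE-Glo reagent.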

[8] = molecular target: Cytochrome P450 2D6 (Homo sapiens) (UniProt P10635); assay: Cytochrome P450 Family 2 Subfamily D Member 6 (CYP2D6) small molecule antagonists: luciferase reporter qHTS assay (AID 1671196); further: nearly all actives have a fitted effect of over 50% in size; further: potency means the concentration at half of the fitted maximal effect
Chain of Cytochrome P450 2D6 (Homo sapiens) (P10635 whole entry, looked up): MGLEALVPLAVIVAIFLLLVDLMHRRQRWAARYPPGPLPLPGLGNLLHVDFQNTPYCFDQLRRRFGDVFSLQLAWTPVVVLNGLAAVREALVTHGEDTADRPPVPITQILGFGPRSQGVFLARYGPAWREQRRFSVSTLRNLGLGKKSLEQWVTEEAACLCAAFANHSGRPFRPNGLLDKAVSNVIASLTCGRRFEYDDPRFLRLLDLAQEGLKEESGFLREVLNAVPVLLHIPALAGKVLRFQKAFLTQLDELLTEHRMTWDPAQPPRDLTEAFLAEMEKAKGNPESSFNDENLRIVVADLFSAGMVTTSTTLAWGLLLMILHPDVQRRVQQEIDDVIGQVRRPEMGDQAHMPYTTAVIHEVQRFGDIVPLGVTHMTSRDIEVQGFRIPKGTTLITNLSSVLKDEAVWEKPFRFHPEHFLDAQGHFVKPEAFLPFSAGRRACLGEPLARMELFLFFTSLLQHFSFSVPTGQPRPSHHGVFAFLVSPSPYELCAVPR
Outline: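 Luminescence (RLU), read 20 min after detection reagent, indicated CYP2D6 conversion of proluciferin to luciferin during a 1 h NADPH-dependent reaction at room temperature.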

[9] = molecular target: Cytochrome P450 2C19 (Homo sapiens) (UniProt P33261); assay: Cytochrome P450 Family 2 Subfamily C Member 19 (CYP2C19) small molecule antagonists: luciferase reporter qHTS assay (AID 1671197); further: nearly all actives have a fitted effect of over 65% in size; further: potency means the concentration at half of the fitted maximal effect
Chain of Cytochrome P450 2C19 (Homo sapiens) (P33261 whole entry, looked up): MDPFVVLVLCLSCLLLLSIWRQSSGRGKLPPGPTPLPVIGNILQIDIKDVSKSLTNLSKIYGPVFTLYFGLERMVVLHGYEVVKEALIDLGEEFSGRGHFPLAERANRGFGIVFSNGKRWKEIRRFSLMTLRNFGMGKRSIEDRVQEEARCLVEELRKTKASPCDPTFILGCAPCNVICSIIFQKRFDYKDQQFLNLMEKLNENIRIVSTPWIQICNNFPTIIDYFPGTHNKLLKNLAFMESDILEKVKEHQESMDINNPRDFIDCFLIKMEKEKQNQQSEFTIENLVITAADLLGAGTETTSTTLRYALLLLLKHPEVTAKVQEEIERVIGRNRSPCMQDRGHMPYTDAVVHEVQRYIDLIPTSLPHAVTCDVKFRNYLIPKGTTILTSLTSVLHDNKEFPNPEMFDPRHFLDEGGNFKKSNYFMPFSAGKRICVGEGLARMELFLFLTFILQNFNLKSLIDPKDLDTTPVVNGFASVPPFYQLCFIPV
Outline: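 Quantitative high-throughput screen of the Tox21 library using CYP2C19 with proluciferin substrate. Reaction: NADPH regeneration, 37C, 1 h, after 10 min compound preincubation at room temperature. Readout: luminescence.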

[10] = molecular target: Cytochrome P450 2C9 (Homo sapiens) (UniProt P11712); assay: Cytochrome P450 Family 2 Subfamily C Member 9 (CYP2C9) small molecule antagonists: luciferase reporter qHTS assay (AID 1671198); further: nearly all actives have a fitted effect of over 50% in size; further: potency means the concentration at half of the fitted maximal effect
Chain of Cytochrome P450 2C9 (Homo sapiens) (P11712 whole entry, looked up): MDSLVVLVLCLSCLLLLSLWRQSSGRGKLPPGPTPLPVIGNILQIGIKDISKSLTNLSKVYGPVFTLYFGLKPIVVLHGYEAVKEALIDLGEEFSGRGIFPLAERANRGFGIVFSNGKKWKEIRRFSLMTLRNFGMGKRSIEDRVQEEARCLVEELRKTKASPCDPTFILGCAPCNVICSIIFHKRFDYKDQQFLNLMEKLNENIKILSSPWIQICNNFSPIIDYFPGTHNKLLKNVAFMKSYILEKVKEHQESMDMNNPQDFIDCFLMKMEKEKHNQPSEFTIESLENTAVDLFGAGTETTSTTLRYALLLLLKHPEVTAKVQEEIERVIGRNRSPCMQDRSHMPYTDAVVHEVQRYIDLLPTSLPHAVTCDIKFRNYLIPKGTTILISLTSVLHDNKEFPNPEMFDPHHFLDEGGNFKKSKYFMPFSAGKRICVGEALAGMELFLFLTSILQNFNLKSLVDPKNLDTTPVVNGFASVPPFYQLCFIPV
Outline: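 P450-Glo proluciferin substrate with CYP2C9 enzyme; 10 min RT preincubation, then NADPH regeneration 1 h at 37C; luciferin detection reagent 20 min RT, luminescence in relative luminescence units.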

[11] = molecular target: Cytochrome P450 1A2 (Homo sapiens) (UniProt P05177); assay: Cytochrome P450 Family 1 Subfamily A Member 2 (CYP1A2) small molecule antagonists: luciferase reporter qHTS assay (AID 1671199); further: nearly all actives have a fitted effect of over 50% in size; further: potency means the concentration at half of the fitted maximal effect
Chain of Cytochrome P450 1A2 (Homo sapiens) (P05177 whole entry, looked up): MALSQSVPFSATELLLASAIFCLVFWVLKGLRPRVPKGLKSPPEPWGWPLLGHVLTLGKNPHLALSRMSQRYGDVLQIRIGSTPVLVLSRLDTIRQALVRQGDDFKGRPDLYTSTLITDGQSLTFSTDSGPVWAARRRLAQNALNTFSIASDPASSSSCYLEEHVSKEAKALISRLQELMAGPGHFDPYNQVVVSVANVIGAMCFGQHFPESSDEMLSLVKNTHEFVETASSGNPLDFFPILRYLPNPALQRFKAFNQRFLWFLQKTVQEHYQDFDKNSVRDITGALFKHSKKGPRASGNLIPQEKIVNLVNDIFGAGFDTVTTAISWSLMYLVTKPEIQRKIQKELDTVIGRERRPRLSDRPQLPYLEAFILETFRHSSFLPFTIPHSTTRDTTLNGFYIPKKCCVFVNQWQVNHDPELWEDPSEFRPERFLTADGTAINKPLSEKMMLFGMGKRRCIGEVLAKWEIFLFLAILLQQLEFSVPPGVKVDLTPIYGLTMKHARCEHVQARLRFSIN
Outline: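 CYP1A2 turnover of a luminogenic substrate was quantified after 1 h with NADPH regeneration at room temperature. Furafylline served as positive control.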

[12] = molecular target: Voltage-gated inwardly rectifying potassium channel KCNH2 (Homo sapiens) (UniProt Q12809); assay: Human Ether-a-go-go-Related Gene (hERG) channel small molecule antagonists: fluorescence cell-based qHTS assay (AID 1671200)
Chain of Voltage-gated inwardly rectifying potassium channel KCNH2 (Homo sapiens) (Q12809 whole entry, looked up): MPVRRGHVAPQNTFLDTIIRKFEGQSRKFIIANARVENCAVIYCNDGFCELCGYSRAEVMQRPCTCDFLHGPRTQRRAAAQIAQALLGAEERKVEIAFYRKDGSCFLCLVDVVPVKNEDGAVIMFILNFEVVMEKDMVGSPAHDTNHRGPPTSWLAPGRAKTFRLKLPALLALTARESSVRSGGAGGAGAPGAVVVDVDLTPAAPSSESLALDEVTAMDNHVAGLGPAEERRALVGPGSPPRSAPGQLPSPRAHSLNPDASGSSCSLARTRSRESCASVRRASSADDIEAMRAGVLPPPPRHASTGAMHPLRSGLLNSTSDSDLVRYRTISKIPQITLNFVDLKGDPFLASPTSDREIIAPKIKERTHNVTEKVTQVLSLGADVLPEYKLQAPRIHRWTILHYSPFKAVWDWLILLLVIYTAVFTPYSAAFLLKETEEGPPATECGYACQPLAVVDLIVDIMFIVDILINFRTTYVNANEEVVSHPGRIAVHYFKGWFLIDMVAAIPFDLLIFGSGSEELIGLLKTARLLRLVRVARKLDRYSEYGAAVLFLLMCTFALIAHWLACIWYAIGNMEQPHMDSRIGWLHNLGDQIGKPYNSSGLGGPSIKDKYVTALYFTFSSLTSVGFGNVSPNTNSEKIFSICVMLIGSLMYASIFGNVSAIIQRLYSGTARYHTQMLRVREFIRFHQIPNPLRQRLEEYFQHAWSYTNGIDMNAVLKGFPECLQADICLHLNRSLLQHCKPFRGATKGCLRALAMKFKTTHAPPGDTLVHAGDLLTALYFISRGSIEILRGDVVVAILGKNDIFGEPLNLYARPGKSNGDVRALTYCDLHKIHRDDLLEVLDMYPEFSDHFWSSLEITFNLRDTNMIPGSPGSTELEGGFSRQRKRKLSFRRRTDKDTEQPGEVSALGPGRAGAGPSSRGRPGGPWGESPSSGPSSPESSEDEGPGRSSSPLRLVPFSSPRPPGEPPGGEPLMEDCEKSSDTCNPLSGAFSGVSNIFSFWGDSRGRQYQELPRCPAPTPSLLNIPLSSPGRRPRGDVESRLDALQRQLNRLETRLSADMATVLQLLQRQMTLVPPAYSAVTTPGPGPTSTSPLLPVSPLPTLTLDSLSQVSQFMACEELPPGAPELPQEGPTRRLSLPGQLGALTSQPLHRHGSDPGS
Outline: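 Kinetic two-minute fluorescence traces, sampled at 1 s, were collected following thallium stimulus of U2OS cells (1000 per well) that had been cultured overnight at 37 C and loaded with FluxOR II.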

[13] = molecular target: Cytochrome P450 3A4 (Homo sapiens) (UniProt P08684); assay: Cytochrome P450 Family 3 Subfamily A Member 4 (CYP3A4) small molecule antagonists: luciferase reporter qHTS assay (AID 1671201); further: nearly all actives have a fitted effect of over 50% in size; further: potency means the concentration at half of the fitted maximal effect
Chain of Cytochrome P450 3A4 (Homo sapiens) (P08684 whole entry, looked up): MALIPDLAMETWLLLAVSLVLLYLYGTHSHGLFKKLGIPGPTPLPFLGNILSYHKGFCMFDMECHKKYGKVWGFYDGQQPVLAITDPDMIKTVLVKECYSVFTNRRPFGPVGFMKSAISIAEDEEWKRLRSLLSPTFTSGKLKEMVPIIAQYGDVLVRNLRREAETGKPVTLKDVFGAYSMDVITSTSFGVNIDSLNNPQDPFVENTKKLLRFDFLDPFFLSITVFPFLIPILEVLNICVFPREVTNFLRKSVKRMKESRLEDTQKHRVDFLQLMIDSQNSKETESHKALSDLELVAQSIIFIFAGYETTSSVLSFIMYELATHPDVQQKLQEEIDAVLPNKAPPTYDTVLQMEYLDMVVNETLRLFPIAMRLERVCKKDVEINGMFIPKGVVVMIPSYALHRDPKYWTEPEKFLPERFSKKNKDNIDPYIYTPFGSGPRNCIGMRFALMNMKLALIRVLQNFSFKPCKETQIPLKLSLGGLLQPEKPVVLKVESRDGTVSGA
Outline: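 Proluciferin-to-luciferin conversion by CYP3A4, NADPH-regenerated, 1 h RT; luminescence read as RLU. Ketoconazole as control.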

[14] = molecular target: Thyrotropin-releasing hormone receptor (Homo sapiens) (UniProt P34981); assay: qHTS assay to identify small molecule antagonists of the thyrotropin-releasing hormone receptor (TRHR) signaling pathway (AID 1346877; active means well fitted inhibition curve with a large enough effect in the repeat runs, not every such curve was filed as active; further: series mostly up to about 51 µM)
Chain of Thyrotropin-releasing hormone receptor (Homo sapiens) (P34981 whole entry, looked up): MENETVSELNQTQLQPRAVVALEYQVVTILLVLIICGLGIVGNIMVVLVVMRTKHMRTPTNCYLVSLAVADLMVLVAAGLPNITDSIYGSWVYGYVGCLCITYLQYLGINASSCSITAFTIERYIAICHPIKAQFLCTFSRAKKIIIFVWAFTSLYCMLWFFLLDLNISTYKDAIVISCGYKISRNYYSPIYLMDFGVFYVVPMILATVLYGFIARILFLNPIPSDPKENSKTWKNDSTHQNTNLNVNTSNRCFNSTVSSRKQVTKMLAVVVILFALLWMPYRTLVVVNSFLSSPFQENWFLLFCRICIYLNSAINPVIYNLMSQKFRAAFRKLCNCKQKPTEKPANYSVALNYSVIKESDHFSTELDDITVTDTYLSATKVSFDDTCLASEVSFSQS
Outline: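 Screening used HEK293 cells engineered with TRHR, with a brief 5 min room-temperature compound exposure preceding addition of TRH to 1 nM. The read-out was kinetic calcium-dye fluorescence, concentration-response from 15 doses in triplicate.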

[15] = molecular target: Thyrotropin-releasing hormone receptor (Homo sapiens) (UniProt P34981); assay: qHTS assay to identify small molecule agonists of the thyrotropin-releasing hormone receptor (TRHR) signaling pathway (AID 1346891; calls by dose curve; further: series mostly up to about 58 µM)
Outline: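 Screening of agonists relied on calcium signalling in HEK293 cells expressing human TRHR: dye loading 2 h at 37 °C preceded compound addition and a 3-min fluorescence time course.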

[16] = qHTS assay to identify small molecule agonists of the TGF-beta/Smad signaling pathway (AID 1346859; active means well fitted activation curve with a large enough effect in the signal ratio in the repeat runs, not every such curve was filed as active; the % refers to the signal ratio; further: series mostly up to about 77 µM)
Outline: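 Each well held 4,000 SBE-bla HEK 293T cells incubated overnight before compound addition; 5 hr later the cleavable FRET substrate went on for 2 hr at room temperature, and fluorescence was read at two emissions.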

[17] = molecular target: Nuclear receptor subfamily 1 group I member 2 (Homo sapiens) (UniProt O75469); assay: CYP3A4 induction through human pregnane X receptor (PXR) by small molecules, qHTS assay (AID 1346984); further: nearly all actives have a fitted effect of over 40% in size
Outline: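 qHTS, concentration-response format: HepG2 DPX-2 line, PXR/CYP3A4-luc. Exposure 24 h, 37C. Substrate Luciferin-IPA 3uM final, 3 h. Detection One-Glo, 30 min RT.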

[18] = molecular target: Nuclear receptor subfamily 1 group I member 2 (Homo sapiens) (UniProt O75469); assay: Human pregnane X receptor (PXR) activation by small molecules, qHTS assay (AID 1346985); further: nearly all actives have a fitted effect of over 40% in size
Outline: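 DPX-2 cells (HepG2 co-transfected with a PXR response element and a CYP3A4-promoter luciferase construct) were seeded at 2,000 per well, rested 5 hr at 37C, then exposed to DMSO-dissolved compounds for 24 hr. Activation was read as luciferase luminescence.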

Structure (SMILES)	outcome [1]	outcome [2]	outcome [3]	Potency [4]	outcome [5]	outcome [6]	Potency [7]	Potency [8]	Potency [9]	Potency [10]	Potency [11]	Potency [12]	Potency [13]	outcome [14]	Potency [15]	outcome [16]	outcome [17]	outcome [18]
C=CC(=O)CC	inactive	inactive	inactive	inactive	inactive	inactive	inactive	inactive	inactive	inactive	inactive	inactive	inactive	–	–	–	–	–
COc1cc(NS(=O)(=O)c2ccc(N)cc2)ncn1	inactive	inactive	inactive	inactive	inactive	inactive	–	inactive	inactive	–	–	inactive	inactive	inactive	inactive	–	–	–
Cc1ccc(OC(=O)CC(C)C)cc1	inactive	inactive	inactive	inactive	inactive	inactive	inactive	inactive	inactive	inactive	–	inactive	inactive	inactive	inactive	–	–	–
CCCCNCC	inactive	inactive	inactive	inactive	inactive	inactive	inactive	inactive	27.2 µM (active)	–	19.3 µM (active)	inactive	inactive	inactive	inactive	–	–	–
C=C(C)C(=O)OCCCC	inactive	inactive	inactive	inactive	inactive	inactive	inactive	inactive	inactive	inactive	inactive	inactive	inactive	inactive	inactive	–	–	–
CCC(=O)OCCOc1ccccc1	inactive	inactive	–	inactive	inactive	inactive	inactive	inactive	–	inactive	–	inactive	inactive	inactive	inactive	–	–	–
Cc1ccc(O)c([N+](=O)[O-])c1	inactive	inactive	inactive	inactive	inactive	inactive	inactive	71.8 µM (active)	inactive	inactive	–	inactive	inactive	–	inactive	–	–	–
C=CCCCCCCCCOC(C)=O	inactive	inactive	inactive	inactive	inactive	inactive	inactive	inactive	inactive	inactive	–	inactive	inactive	–	inactive	–	–	–
N#CC1(N)CCCCC1	inactive	inactive	–	inactive	inactive	inactive	inactive	inactive	inactive	inactive	inactive	inactive	inactive	inactive	inactive	–	–	–
CNC(=O)c1c(I)c(NC(C)=O)c(I)c(C(=O)O)c1I	inactive	inactive	inactive	–	inactive	inactive	inactive	inactive	inactive	inactive	–	inactive	inactive	–	inactive	–	–	–
BrCCOc1ccccc1	inactive	inactive	inactive	inactive	inactive	inactive	inactive	56.6 µM (active)	89.6 µM (active)	inactive	–	inactive	inactive	inactive	inactive	–	–	–
CCCCc1ccc(Cl)cc1	inactive	inactive	–	inactive	inactive	–	inactive	inactive	inactive	inactive	–	inactive	inactive	inactive	inactive	–	–	–
CCOC(=O)CN1CCCC1=O	inactive	inactive	inactive	inactive	inactive	inactive	inactive	inactive	inactive	inactive	inactive	inactive	inactive	–	inactive	–	–	–
CC(C)CC(=O)N[C@H](C(=O)N[C@H](C(=O)N[C@@H](CC(C)C)[C@@H](O)CC(=O)N[C@@H](C)C(=O)N[C@@H](CC(C)C)[C@@H](O)CC(=O)O)C(C)C)C(C)C (Isovaleryl-VV[Sta]A[Sta]-OH)	–	inactive	inactive	inactive	inactive	inactive	inactive	inactive	inactive	inactive	–	inactive	inactive	inactive	inactive	inactive	inactive	inactive
N#Cc1ccccc1C#N	inactive	inactive	inactive	inactive	inactive	inactive	–	inactive	inactive	inactive	–	inactive	inactive	–	inactive	–	–	–
CCCCCCCCCCCCCCCC/C=C/C1CC(=O)OC1=O (stereo not given)	inactive	inactive	inactive	inactive	inactive	inactive	inactive	–	27.4 µM (active)	–	–	inactive	15.4 µM (active)	–	–	–	–	–
O=C(O)COc1ccc2ccccc2c1	inactive	inactive	inactive	–	inactive	inactive	inactive	inactive	inactive	–	inactive	inactive	inactive	inactive	inactive	–	–	–
CSC(=O)c1cccc2nnsc12	inactive	inactive	inactive	–	inactive	inactive	inactive	35.6 µM (active)	12.6 µM (active)	7.96 µM (active)	0.71 µM (active)	inactive	inactive	inactive	inactive	–	–	–
CC1=C(O)C(=O)CO1	inactive	inactive	inactive	inactive	inactive	inactive	inactive	inactive	–	–	inactive	inactive	inactive	inactive	inactive	–	–	–
